# Screening data as filed in PubChem BioAssay.
# Most compounds without a hit are left out; they make up all but 6.1% or so of the library.
# S2 tox = cell viability loss in ATXN counter-screen; S2 cells (HEK-293 line with an ATXN2-luciferase reporter) viability, CellTiter-Fluor protease fluorescence, 24 h; Potency, µM (series often up to 56.7 µM), actives largely listed as cytotoxic; 400,000 tested, 0.49% active; AID 651635; note: nearly all actives have a fitted effect of over 40% in size
# Gal4-VP16 FLuc = inhibits Gal4-VP16 luciferase reporter, ROR gamma counter-screen. Drosophila S2 Gal4-VP16 UAS-luciferase, luminescence, 20 h. Potency, µM (highest dose often 53.6 µM), for the others: at the top dose activity, negative = inhibition, most hits filed as inhibitors. 310,000 tested, 3.5% active;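 note: Gal4-VP16 expression switched on by copper sulfate through the metallothionein promoter; % is set by controls: 0 for no effect and ±100 for the full control effect; nearly all actives have a fitted effect of over 50% in size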
# ATXN2 expr inh = ATXN2 expression inhibition. HEK-293 ATXN2-luciferase reporter, luminescence, 24 h. Potency, µM (titrated, usually from 57 µM), without a hit: at the top dose activity change, negative = inhibition, hits mostly inhibitors. 360,000 tested, 0.72% active; note: % is set by controls: 0 for no effect and ±100 for the full control effect; nearly all actives have a fitted effect of over 55% in size
#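 qHTS (up to 57 uM final) was run with 24 h compound exposure of reporter cells at 37 °C. Each well was multiplexed: SteadyGlo luminescence measured ATXN2-luciferase expression after a fluorogenic Gly-Phe-AFC viability readout (25 uM final).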
# HepG2 tox = HepG2 cytotoxicity, counter-screen for TGF-b inhibitors | HepG2 CAGA-GFP viability, ATP luminescence, 18 h | Potency, µM (series often up to 46.1 µM), for inactives: at the top dose activity change, negative = cytotoxicity, usual class: cytotoxic | 410,000 tested, 0.76% active | AID 588856
#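 HepG2 CAGA-GFP cells (1000/well, DMEM with 1% FBS) received compound, then TGF-beta at 500 pg/mL final, and were incubated 18 hours at 37 degrees C. Viability was read by CellTiter-Glo luminescence. Media-only wells were set as complete cell-killing and DMSO as no toxicity.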
# RORgamma inh = ROR gamma (mouse) transcription inhibition; Potency, µM (doses to about 53.6 µM), inactives show top-dose activity change, negative = inhibition, most hits filed as inhibitors; 310,000 tested, 5.4% active; Drosophila S2 Gal4-RORgamma UAS-luciferase reporter, 20 h; P51450; AID 2551; note: % is set by controls: 0 for no effect and ±100 for the full control effect; nearly all actives have a fitted effect of over 60% in size
# Target sequence (P51450 whole entry, looked up, the tested form may be a part): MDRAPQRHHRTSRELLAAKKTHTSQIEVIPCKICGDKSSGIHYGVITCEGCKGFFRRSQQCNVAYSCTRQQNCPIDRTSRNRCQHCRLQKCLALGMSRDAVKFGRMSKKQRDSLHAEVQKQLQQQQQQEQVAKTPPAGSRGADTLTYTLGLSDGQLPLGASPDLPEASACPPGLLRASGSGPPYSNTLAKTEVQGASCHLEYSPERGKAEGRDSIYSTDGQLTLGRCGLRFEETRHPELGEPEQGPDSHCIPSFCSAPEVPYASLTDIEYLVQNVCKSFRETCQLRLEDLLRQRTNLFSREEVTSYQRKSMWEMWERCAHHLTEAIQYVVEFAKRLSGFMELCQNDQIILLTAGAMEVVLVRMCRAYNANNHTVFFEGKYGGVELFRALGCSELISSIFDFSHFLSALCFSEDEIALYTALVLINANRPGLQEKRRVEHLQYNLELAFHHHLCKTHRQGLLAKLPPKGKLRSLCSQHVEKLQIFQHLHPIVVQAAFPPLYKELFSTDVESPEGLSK
#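 Schneider cells (Drosophila), stable Gal4 DBD–ROR gamma + UAS-luc; 1 hr cmpd preincubation; Cu2+ induction 700 uM final; 20 hr ambient; luminescence.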
# TGFb SMAD3 inh = inhibitors of TGF-b signaling; Potency, µM (top dose mostly 46.1 µM), for the others: at the highest dose activity, negative = inhibition, hits mostly inhibitors; 410,000 tested, 1.2% active; HepG2 CAGA-GFP TGF-b/SMAD3 reporter, GFP fluorescence, 18 h; TGF-beta stimulated, 500 pg/mL final; note: % is set by controls: 0 for no effect and ±100 for the full control effect; nearly all actives have a fitted effect of over 65% in size
#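 First, reporter cells (HEPG2 CAGA-GFP) rested 2 h at 37 degrees C. Next, compounds were pinned in and TGF-beta added to 500 pg/mL final. After 18 h, GFP was imaged per cell and summed per well.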
# * = called active by the depositor; i = inactive; ? = inconclusive; nt = no result given; [ ] = remark or other dose. Calls come from the whole dose curve; as a rule, active = well fitted curve in the direction sought with a large enough effect; inconclusive = small, poorly fitted or top-dose-only effect, or another doubt; inactive = no such curve, though single readings can be large; an effect the other way counts as inactive or inconclusive. Potency is the fitted concentration of half-maximal effect.
SMILES,S2 tox,Gal4-VP16 FLuc,ATXN2 expr inh,HepG2 tox,RORgamma inh,TGFb SMAD3 inh
COc1cccc(-c2cc(C(F)(F)F)n3nc(C)c(-c4ccccc4)c3n2)c1,i,nt,1.8%,-19.8%,nt,10.3%
CC[C@@]1(c2ccccc2)C(=O)N(C(=O)OC)N1C(=O)OC,?,?,6.4%,-15.1%,-36.2%,-27.6%
Cc1ccc(CNC(=O)CSc2ncc(S(=O)(=O)c3ccc(C)c(Cl)c3)c(=O)[nH]2)cc1,i,nt,-19.1%,7.1%,nt,2.1%
COc1ccccc1Nc1nc(-c2sc(NC(=O)C(C)(C)C)nc2C)cs1,i,6.31µM*,-16.8%,-38.7%,?,?
O=C(COc1cccc2ccccc12)NNC(=O)c1cnccn1,i,?,-20.7%,-6.3%,12.6µM*,?
CCOc1ccc(NC2=CC(=O)CCC2)cc1,i,0.4%,-6.0%,-7.5%,0.8%,3.1%
COC(=O)N1C(=O)[C@@](Cc2ccccc2)(c2ccccc2)N1C(=O)OC,?,-2.1%,?,-96.9%,?,7.94µM*
CC1CCC/C=C/C(=O)c2c(O)cc(O)cc2CC(=O)O1 (centres undefined),11.2µM*,22.4µM*,10µM*,-68.0%,?,7.08µM*
CCC/C(=N\NC(=O)C1CC1)c1ccccc1,i,nt,-1.2%,-9.6%,nt,4.3%
CC(C)(C)C1CCc2nc(NC(=O)COc3ccc(F)cc3)sc2C1 (centres undefined),i,nt,4.9%,0.4%,nt,-14.6%
CC(=O)Nc1ccc(-c2csc(NNC(=O)c3ccccc3)n2)cc1,?,-3.9%,nt,-2.5%,8.91µM*,-10.7%
CCC1=NN(C(=O)Cc2ccc(OC)c(OC)c2)C(O)(C(F)(F)F)C1 (centres undefined),i,?,-3.1%,10.2%,15.8µM*,-0.1%
Cc1ccc2c(CSc3nncn3C)cc(=O)oc2c1C,i,-14.7%,-20.8%,10µM*,-34.3%,0.0%
COc1cc(OC)c(/C=C/c2ccncn2)c(OC)c1,nt,nt,nt,-1.0%,nt,?
CC(=O)CC1OC(=O)C(Br)=C1NCc1ccccc1 (centres undefined),nt,20µM*,?,7.94µM*,?,10µM*
Oc1c(-c2cc(-c3ccco3)[nH]n2)ccc2ccccc12,i,14.1µM*,117.8%,-25.2%,6.31µM*,2.9%
CCN(CC)c1cc(C)c2cc(NC(=O)/C=C/c3cc(OC)c(OC)c(OC)c3)ccc2n1,nt,nt,nt,10µM*,nt,15.8µM*
COc1ccc(-c2cn[nH]c2-c2ccc(OCc3ccccc3)cc2O)cc1OC,?,-2.4%,-26.4%,-53.9%,7.4%,?
CCOc1ccc(CC(=O)NNC(=S)Nc2ccccc2)cc1Br,i,-18.0%,1.8%,-9.2%,-22.1%,25.9%
CCCCCC(=O)Nc1nc(C)c(-c2csc(Nc3cc(Cl)ccc3OC)n2)s1,i,-0.9%,-5.3%,-14.0%,-7.6%,?
CCOC(=O)C1Nc2ccccc2C2C(O)C(O)CC12 (centres undefined),?,nt,-33.6%,-31.4%,nt,?
COc1ccc(C(=O)CC(=O)c2ccccc2O)cc1OC,i,6.4%[10 µM],69.0%,-15.5%,7.08µM*,-5.1%
S=C(NCCc1ccncc1)Nc1ccccc1,i,-0.9%,1.1%[11.3 µM],0.5%,-15.8%,-17.5%
CN(CCc1ccccn1)C(=S)NC(=O)c1ccco1,i,?,0.9%,8.3%,14.1µM*,4.6%
COc1ccc(OC)c(C2C(C(N)=O)=C(C)Nc3nc(-c4cccc(Cl)c4)nn32)c1 (centres undefined),i,17.8µM*,-8.3%,-40.8%,?,0.3%
SMILES,S2 tox,Gal4-VP16 FLuc,ATXN2 expr inh,HepG2 tox,RORgamma inh,TGFb SMAD3 inh
CCn1c(SCC(=O)Nc2ccccc2C)nnc1-c1ccccc1O,i,0.0%[0.365 µM],-2.8%,-3.2%,-17.3%,11.4%
N=c1n(Cc2ccc(Cl)cc2)c2ccccc2n1CC(O)COc1ccccc1 (centres undefined),nt,3.9%,?,-166.5%,4.3%,?
COc1ccc(C(=O)CC(=O)c2ccccc2O)cc1,i,6.31µM*,2.3%,-21.4%,7.94µM*,-0.1%
COc1ccc(/C=N/Nc2nc(C)cc(-c3ccccc3)n2)cc1OC,i,?,-7.7%,-33.5%,11.2µM*,-14.8%
CCN(CC)CCOC(=O)C12CC3CC(CC(C3)C1)C2,i,8.8%,-2.7%,13.2%,5.01µM*,-0.2%
COc1ccccc1NC(=O)Cc1csc(NC(=S)Nc2ccccc2)n1,?,3.16µM*,-12.6%,-37.3%,1.12µM*,14.1µM*
Cc1ccsc1C(=O)N(Cc1cc2cc3c(cc2nc1N1CCOCC1)CCC3)CC1CCCO1 (centres undefined),i,nt,nt,nt,nt,nt
C/C=C(\C)C(=O)NCCN1Cc2ccccc2OC(c2ccccc2OC)C1 (centres undefined),i,nt,nt,nt,nt,nt
Cc1ccc(C(=O)Nc2nnc(-c3ccco3)o2)cc1C,i,0.891µM*,4.7%,-6.2%,0.631µM*,-9.8%
CCn1cc(CNC(=O)c2ccc(OC3CCN(Cc4ccccn4)CC3)cc2)cn1,i,-2.5%,-27.3%,-13.1%,?,-14.6%
Cc1cc(Nc2cccc(C(F)(F)F)c2)nc2ccc(NC(=O)c3cccnc3)cc12,17.8µM*,nt,?,-99.0%,nt,?
Cc1cc(C)c(C(N)=O)c(Nc2cccc3ccccc23)n1,i,?,-0.2%,7.6%,2.82µM*,-7.2%
O=[N+]([O-])c1ccc(/C=N/Nc2ccnc3cc(Cl)ccc23)o1,?,-27.1%,-27.5%,20µM*,-14.7%,?
COc1cccc(N=Nc2ccc3ccccc3c2O)c1,?,?,nt,-0.6%,8.91µM*,4.8%
Cc1nc(-c2cccc(S(=O)(=O)N3CCC(C(=O)NCc4ccccc4)CC3)c2)no1,i,nt,-4.9%,-22.4%,nt,-12.1%
CCCCCCCCCCCCC/C=C/[C@@H](O)[C@H](COP(=O)([O-])OCC[N+](C)(C)C)NC(=O)CCCCCCCCCCCCCCCCC,nt,2.7%,nt,nt,12.1%,nt
Cc1cnc(Nc2cccc(CN3CCOCC3)c2)nc1Nc1cccc(S(=O)(=O)NC(C)(C)C)c1,nt,nt,8.2%,nt,nt,nt
O=C1N/C(=N\N=C\c2cccnc2)SC1Cc1ccc(SC(F)F)cc1 (centres undefined),?,0.708µM*,12.6µM*,8.9%,0.501µM*,-7.6%
CC(=O)OC(C)OC(=O)C(C)c1ccc(-c2ccccc2)c(F)c1 (centres undefined),i,nt,11.1%,nt,nt,nt
O=C(N/N=C/c1ccncc1)c1ccc(OCc2ccccc2)cc1,i,7.4%,-15.9%,4.5%,-0.4%,-12.7%
Oc1c(C(c2ccccc2)N2CCCCC2)sc2ncnn12 (centres undefined),i,-2.7%,-2.0%,-13.8%,7.94µM*,-14.9%
CCN(C(=O)c1cc2cc(Br)cc(OC)c2oc1=O)c1ccccc1,i,nt,-5.1%,-4.0%,nt,6.9%
Cc1cc(C)cc(C(=O)NC(=S)Nc2ccc(-c3cc4ccccc4oc3=O)cc2)c1,?,-10.1%,6.31µM*,1.0%,?,2.0%
